According to the supplement of paper PMC9950053:
Where a name gives a salt, the structure may show the parent alone.

Tested on: Danio rerio larvae (5 dpf)
Test: 1-h baseline activity (% time moving, periods 1-6) minus DMSO control (percentage points); higher = more locomotor activity than DMSO larvae
Details: 10 µM; exposure time: 3 h pre-incubation + 3 h imaging
Method: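 Wild-type 5 dpf zebrafish larvae (n=48 per drug, 96-well plates, 28.5 °C) were exposed to Tocris FDA-approved library compounds at 10 µM (0.1% DMSO) for 3 h before and 3 h during imaging. Images were taken every 6 s during visual and acoustic stimuli, and larvae were tracked with Z-LaP Tracker. Each measure is the treated-group mean minus the DMSO control mean (n=844), in percentage points. This mapping covers compounds with 5-character plate codes.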

| Compound | 1-h baseline activity |
| --- | --- |
| COc1ccc(C(CN(C)C)C2(O)CCCCC2)cc1 (stereo unspecified) [Venlafaxine hydrochloride] | -22.8 |
